From PubChem BioAssay AID602197 (NMMLSC, 2012)
The other results are listed elsewhere or left out. The source made the active and inactive calls. Cut-off read from the data, not from the text of the source: active = response above about 24%; inactive = the rest.

Assay: yeast V-ATPase proton pumping modulators, confirmation, S. cerevisiae, pH-sensitive GFP, second cherry-pick (AID 602197);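 note: plate controls were vehicle wells for no effect and positive control wells for full effect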
Details: S. cerevisiae pHLuorin cytosolic pH, V-ATPase proton transport; at 10 µM; active compounds read high

response, inactive:
CCCCNc1ccc(C(=O)Nc2cccc(C)n2)cc1[N+](=O)[O-] 2.43%
COc1ccc(CCN2C(=O)N(c3ccc(OC)cc3)C(=O)C2CC(=O)Nc2ccc(OC)cc2)cc1 (stereo not drawn) -1%
CNC(=O)c1csc(Cc2c(Cl)sc3ccc(Cl)cc23)n1 2.33%
O=C(COC(=O)c1ccccc1Br)Nc1nnc(-c2ccccc2)o1 3.01%
O=C(NC1CCN(Cc2ccccc2)CC1)c1cc(Br)c(Br)[nH]1 2.14%
COC(=O)COc1ccc2c(=O)c(Oc3ccccc3Br)coc2c1 -1.59%
CCc1ccc(CNC(=O)CCc2nc(-c3cccs3)no2)cc1 2.27%

response, active:
CC1=NOC(=O)/C1=C\c1ccccc1 30.5%
